Assay results from PubChem BioAssay (Tox21).
Results filed as inconclusive are left out. The source made the active and inactive calls. Unless noted, calls come from the whole dose curve; as a rule, active = well fitted curve in the direction sought with a large enough effect in the repeat runs; inconclusive = weak or mixed curves; inactive = no such curve, though single readings can be large; an effect the other way counts as inactive or inconclusive.

How the values were obtained:
[1] = qHTS assay to identify aromatase inhibitors - cell viability counter screen (AID 743084); conditions: MCF-7 aro ERE viability, CellTiter-Fluor, 24 h; series mostly up to 70.3 µM;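 note: cells stimulated with testosterone during compound exposure; nearly all actives have a fitted effect of over 55% in size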
[2] = qHTS assay to identify small molecule that activate the aryl hydrocarbon receptor (AhR) signaling pathway - cell viability counter screen (AID 743086); conditions: HepG2-AhR-luc viability, CellTiter-Fluor, 24 h; series mostly up to 70.3 µM;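 note: HepG2 liver cells carrying the AhR DRE luciferase reporter; nearly all actives have a fitted effect of over 45% in size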
How it was run: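 HepG2-AhR-luc (HG2L7.5c1) cells, 4000/well, treated 24 h at 37 C with compound; viability measured as CellTiter-Fluor fluorescence after 30 min in the same wells as the luciferase read.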

[3] = biological target: Peroxisome proliferator-activated receptor gamma (Homo sapiens) (UniProt P37231); assay: qHTS assay to identify small molecule agonists of the peroxisome proliferator-activated receptor gamma (PPARg) signaling pathway (AID 743094; active = well fitted activation curve with a large enough effect in the signal ratio in the repeat runs, not every such curve was filed as active; the % refers to the signal ratio); conditions: HEK293H PPARg-UAS-bla, beta-lactamase FRET ratio, 17 h; series mostly up to 57 µM
How it was run: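 GeneBLAzer PPARg UAS-bla HEK293H cells carrying a stably integrated beta-lactamase reporter were pre-incubated 5 h at 37C, then exposed to compounds in DMSO for 17 h at 37C; LiveBLAzer B/G FRET substrate was added for 1 h at room temperature and fluorescence read.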

[4] = biological target: Peroxisome proliferator-activated receptor gamma (Homo sapiens) (UniProt P37231); assay: qHTS assay to identify small molecule antagonists of the peroxisome proliferator-activated receptor gamma (PPARg) signaling pathway (AID 743191; calls by dose curve; note: nearly all actives have a fitted effect of over 30% in size); conditions: HEK293H PPARg-UAS-bla, beta-lactamase ratio, antagonist, 17 h; series mostly up to 62.6 µM
How it was run: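 GeneBLAzer PPARg UAS-bla HEK293H cells, 5 h post-plating, exposed to compounds 17 h at 37C. LiveBLAzer B/G FRET substrate added for 1 h at room temperature; beta-lactamase reporter read by fluorescence intensity.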

[5] = qHTS assay for small molecule agonists of the antioxidant response element (ARE) signaling pathway (AID 743202; active = well fitted activation curve with a large enough effect in the signal ratio in the repeat runs, not every such curve was filed as active; the % refers to the signal ratio); conditions: HepG2 ARE-bla reporter, beta-lactamase FRET, 16 h; series mostly up to 73.3 µM
How it was run: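 Agonist mode reporter screen: HepG2 cells with ARE-controlled beta-lactamase are incubated with test compounds for 16 h at 37 C, and beta-lactamase activity is measured as fluorescence of cleaved B/G FRET substrate.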

[6] = qHTS assay for small molecule agonists of the antioxidant response element (ARE) signaling pathway - cell viability counter screen (AID 743203; calls by dose curve; note: nearly all actives have a fitted effect of over 55% in size); conditions: ARE-bla HepG2 viability, CellTiter-Glo luminescence, 16 h; series mostly up to 73.3 µM
How it was run: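 CellSensor ARE-bla HepG2 cells, 2,000 per well, rested 5 hrs at 37C/5% CO2, then exposed to compound in DMSO for 16 hrs; viability read as CellTiter-Glo luminescence after 30 min at room temperature, in the reporter wells.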

[7] = qHTS assay for small molecule activators of the heat shock response signaling pathway - cell viability counter screen (AID 743209); conditions: HSE-bla HeLa viability, CellTiter-Glo luminescence, 5 h; series mostly up to 62.6 µM; note: nearly all actives have a fitted effect of over 50% in size
How it was run: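 CellSensor HSE-bla HeLa cells, plated overnight at 37 C/5% CO2, were exposed to compounds in DMSO for 5 h at 37 C. Viability was then read in the same wells by CellTiter-Glo luminescence after 30 min at room temperature.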

[8] = qHTS assay to identify small molecule antagonists of the peroxisome proliferator-activated receptor delta (PPARd) signaling pathway - cell viability counter screen (AID 743213); conditions: PPARd-bla HEK293H viability, CellTiter-Glo luminescence, 17 h; series mostly up to 62 µM; note: nearly all actives have a fitted effect of over 50% in size
How it was run: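 Viability counter-screen, qHTS format: PPARd-bla HEK293H, L165041 300 nM final, 17 h compound exposure at 37 C, CellTiter-Glo luminescence after 30 min RT.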

[9] = biological target: Peroxisome proliferator-activated receptor delta (Homo sapiens) (UniProt Q03181); assay: qHTS assay to identify small molecule antagonists of the peroxisome proliferator-activated receptor delta (PPARd) signaling pathway (AID 743215; active = well fitted inhibition curve with a large enough effect in the signal ratio in the repeat runs, not every such curve was filed as active; the % refers to the signal ratio;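 note: cells stimulated with agonist L165041 at 300 nM final during compound exposure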); conditions: HEK293H PPARd-UAS-bla, beta-lactamase FRET ratio, antagonist, 17 h; series mostly up to 62 µM
How it was run: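 PPARd UAS-bla HEK293H cells were pre-incubated 5 h at 37 C, then given test compounds in DMSO plus agonist L165041 (300 nM final). After 17 h at 37 C, beta-lactamase FRET substrate was added; fluorescence read after 2 h at room temperature.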

[10] = qHTS assay to identify small molecule agonists of the farnesoid-X-receptor (FXR) signaling pathway - cell viability counter screen (AID 743218); conditions: FXR-bla HEK293T viability, CellTiter-Glo luminescence, 16 h; series mostly up to 62.6 µM; note: nearly all actives have a fitted effect of over 45% in size
How it was run: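 FXR-UAS-bla HEK 293T cells, plated 5 h at 37 C, were exposed to compounds for 16 h at 37 C. CellTiter-Glo was then added to the same wells as the bla readout; luminescence read after 30 min at room temperature.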

[11] = qHTS assay to identify small molecule antagonists of the farnesoid-X-receptor (FXR) signaling pathway - cell viability counter screen (AID 743221; active = well fitted cell-killing curve with a large enough effect in the repeat runs, not every such curve was filed as active; note: nearly all actives have a fitted effect of over 50% in size); conditions: FXR-bla HEK293T viability, CellTiter-Glo luminescence, 16 h; series mostly up to 62.6 µM
How it was run: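 Here viability was scored by luminescence after CellTiter-Glo addition to wells already read for beta-lactamase. Prior treatment: compound plus CDCA (50 uM final), 16 h, 37 C, HEK 293T FXR-bla cells.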

[12] = biological target: Vitamin D3 receptor (Homo sapiens) (UniProt P11473); assay: qHTS assay to identify small molecule antagonists of the vitamin D receptor (VDR) signaling pathway (AID 743223; active = well fitted inhibition curve with a large enough effect in the signal ratio in the repeat runs, not every such curve was filed as active; the % refers to the signal ratio); conditions: VDR-UAS-bla HEK293T, beta-lactamase FRET ratio, 16 h; series mostly up to 61 µM
How it was run: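 Inhibition of agonist-driven VDR signalling is scored in VDR-bla cells: 3 nM final 1alpha,25-dihydroxyvitamin D3 plus compound, 16 h at 37C, then beta-lactamase detection by FRET substrate fluorescence after 2 h.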

[13] = qHTS assay to identify small molecule antagonists of the peroxisome proliferator-activated receptor gamma (PPARg) signaling pathway - cell viability counter screen (AID 743194); conditions: PPARg-bla HEK293H viability, CellTiter-Glo luminescence, 17 h, co-treated with 50 nM rosiglitazone; series mostly up to 62.6 µM; note: nearly all actives have a fitted effect of over 55% in size
How it was run: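 Cytotoxicity counter screen in PPARg-bla HEK293H cells, same wells as reporter assay. Compounds plus 50 nM rosiglitazone (final) for 17 h at 37 C, then viability read by CellTiter-Glo luminescence.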

[14] = qHTS assay for small molecule activators of the heat shock response signaling pathway (AID 743210; active = well fitted activation curve with a large enough effect in the signal ratio in the repeat runs, with a control signal flat, not every such curve was filed as active; the % refers to the signal ratio;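 note: HeLa cells with beta-lactamase reporter driven by heat shock elements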); conditions: HeLa HSE-bla reporter, beta-lactamase ratio, 5 h; series mostly up to 62.6 µM
How it was run: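 Quantitative high-throughput format using an engineered HeLa line in which heat shock response elements drive beta-lactamase; after 5 h with compound, cells received a B/G FRET substrate and fluorescence was read.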

[15] = biological target: Peroxisome proliferator-activated receptor delta (Homo sapiens) (UniProt Q03181); assay: qHTS assay to identify small molecule agonists of the peroxisome proliferator-activated receptor delta (PPARd) signaling pathway (AID 743212; calls by dose curve); conditions: HEK293H PPARd-UAS-bla, beta-lactamase FRET ratio, 17 h; series mostly up to 62.6 µM
How it was run: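 Quantitative high-throughput agonist screen in a HEK293H beta-lactamase reporter line under UAS control. Compounds in DMSO, at 37 C. Fluorescence read after 2 h with FRET substrate at room temperature.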

[16] = biological target: Vitamin D3 receptor (Homo sapiens) (UniProt P11473); assay: qHTS assay to identify small molecule agonists of the vitamin D receptor (VDR) signaling pathway (AID 743222; calls by dose curve); conditions: HEK293T VDR-UAS-bla, beta-lactamase FRET ratio, 16 h; series mostly up to 63.5 µM
How it was run: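 VDR-bla cells were plated 4 h at 37C/5% CO2, then exposed to compounds in DMSO for 16 h. After LiveBLAzer B/G FRET substrate addition and 2 h at room temperature, beta-lactamase reporter fluorescence was read.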

[17] = biological target: Aryl hydrocarbon receptor (Homo sapiens) (UniProt P35869); assay: qHTS assay to identify small molecule that activate the aryl hydrocarbon receptor (AhR) signaling pathway (AID 743085); conditions: HepG2 AhR-luc (HG2L7.5c1), luciferase, 24 h; series mostly up to 70.3 µM;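 note: HG2L7.5c1 human HepG2 liver cells with stably integrated DRE-driven firefly reporter; nearly all actives have a fitted effect of over 15% in size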
How it was run: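 Stably transfected human liver carcinoma cells (HG2L7.5c1; 20 DRE-firefly luciferase) were incubated 5 h, dosed, and kept 24 h at 37C. Agonism was scored from increased luciferase luminescence.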

[18] = qHTS assay to identify small molecule agonists of the peroxisome proliferator-activated receptor delta (PPARd) signaling pathway - cell viability counter screen (AID 743211); conditions: PPARd-bla HEK293H viability, CellTiter-Glo luminescence, 17 h; series mostly up to 62.6 µM; note: nearly all actives have a fitted effect of over 55% in size
How it was run: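 In the same wells used for beta-lactamase reporter measurement, cytotoxicity is scored by CellTiter-Glo. HEK293H PPARd-bla cells receive compound for 17 h at 37C following a 5 h settling period.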

[19] = biological target: Bile acid receptor (Homo sapiens) (UniProt Q96RI1); assay: qHTS assay to identify small molecule antagonists of the farnesoid-X-receptor (FXR) signaling pathway (AID 743217; active = well fitted inhibition curve with a large enough effect in the signal ratio in the repeat runs, not every such curve was filed as active; the % refers to the signal ratio); conditions: HEK293T FXR-UAS-bla, beta-lactamase ratio, CDCA-stimulated, 16 h; series mostly up to 62.6 µM
How it was run: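 FXR-UAS-bla HEK 293T cells pre-incubated 5 h at 37 °C, then exposed to compounds with chenodeoxycholic acid (50 uM final) for 16 h at 37 °C. Beta-lactamase reporter read by LiveBLAzer B/G FRET substrate fluorescence after 2 h at room temperature.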

[20] = biological target: Bile acid receptor (Homo sapiens) (UniProt Q96RI1); assay: qHTS assay to identify small molecule agonists of the farnesoid-X-receptor (FXR) signaling pathway (AID 743220; active = well fitted activation curve with a large enough effect in the signal ratio in the repeat runs, not every such curve was filed as active; the % refers to the signal ratio); conditions: HEK293T FXR-UAS-bla, beta-lactamase FRET ratio, 16 h; series mostly up to 62.6 µM
How it was run: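 Beta-lactamase reporter under UAS control in GeneBLAzer FXR HEK 293T cells (5000/well) measured with LiveBLAzer FRET substrate after 2 h at room temperature. Compound exposure lasted 16 h at 37C.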
% is set by controls: 0 for no effect and ±100 for the full control effect.

Sequence of Vitamin D3 receptor (Homo sapiens) (P11473 whole entry, looked up): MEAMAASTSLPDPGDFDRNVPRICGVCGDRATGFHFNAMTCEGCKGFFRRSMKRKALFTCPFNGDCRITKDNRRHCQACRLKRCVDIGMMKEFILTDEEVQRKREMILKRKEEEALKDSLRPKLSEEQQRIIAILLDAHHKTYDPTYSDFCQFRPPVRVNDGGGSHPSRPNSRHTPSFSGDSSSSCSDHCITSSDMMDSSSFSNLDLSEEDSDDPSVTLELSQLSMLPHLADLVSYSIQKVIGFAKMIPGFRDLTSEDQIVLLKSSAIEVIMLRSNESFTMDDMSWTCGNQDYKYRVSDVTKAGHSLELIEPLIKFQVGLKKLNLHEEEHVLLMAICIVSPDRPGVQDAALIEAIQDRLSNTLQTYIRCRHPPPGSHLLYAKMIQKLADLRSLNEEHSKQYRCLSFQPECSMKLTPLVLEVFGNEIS
Sequence of Peroxisome proliferator-activated receptor delta (Homo sapiens) (Q03181 whole entry, looked up): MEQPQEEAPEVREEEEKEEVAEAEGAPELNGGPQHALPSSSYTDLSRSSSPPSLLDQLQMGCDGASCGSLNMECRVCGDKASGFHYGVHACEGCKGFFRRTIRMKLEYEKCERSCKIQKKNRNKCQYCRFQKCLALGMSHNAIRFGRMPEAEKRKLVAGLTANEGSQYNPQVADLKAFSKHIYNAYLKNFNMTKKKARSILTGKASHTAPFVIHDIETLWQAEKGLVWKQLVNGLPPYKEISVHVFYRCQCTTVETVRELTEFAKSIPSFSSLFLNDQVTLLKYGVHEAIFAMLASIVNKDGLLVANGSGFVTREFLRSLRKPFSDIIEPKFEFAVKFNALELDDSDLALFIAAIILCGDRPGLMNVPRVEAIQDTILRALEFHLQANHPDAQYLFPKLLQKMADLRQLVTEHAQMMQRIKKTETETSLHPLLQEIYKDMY
Sequence of Peroxisome proliferator-activated receptor gamma (Homo sapiens) (P37231 whole entry, looked up): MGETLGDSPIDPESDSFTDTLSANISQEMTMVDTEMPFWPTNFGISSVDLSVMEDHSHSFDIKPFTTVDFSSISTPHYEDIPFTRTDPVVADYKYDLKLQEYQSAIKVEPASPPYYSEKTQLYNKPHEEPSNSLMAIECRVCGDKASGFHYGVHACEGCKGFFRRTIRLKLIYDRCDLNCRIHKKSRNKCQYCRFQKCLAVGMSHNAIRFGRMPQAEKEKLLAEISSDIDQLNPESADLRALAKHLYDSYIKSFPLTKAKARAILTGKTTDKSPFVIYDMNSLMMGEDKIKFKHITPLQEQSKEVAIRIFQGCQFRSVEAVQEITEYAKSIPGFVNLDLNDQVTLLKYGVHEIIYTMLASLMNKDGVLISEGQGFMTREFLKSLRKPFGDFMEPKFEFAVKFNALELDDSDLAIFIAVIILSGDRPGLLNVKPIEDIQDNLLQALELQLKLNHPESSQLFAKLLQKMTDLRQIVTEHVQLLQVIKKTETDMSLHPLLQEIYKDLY
Sequence of Bile acid receptor (Homo sapiens) (Q96RI1 whole entry, looked up): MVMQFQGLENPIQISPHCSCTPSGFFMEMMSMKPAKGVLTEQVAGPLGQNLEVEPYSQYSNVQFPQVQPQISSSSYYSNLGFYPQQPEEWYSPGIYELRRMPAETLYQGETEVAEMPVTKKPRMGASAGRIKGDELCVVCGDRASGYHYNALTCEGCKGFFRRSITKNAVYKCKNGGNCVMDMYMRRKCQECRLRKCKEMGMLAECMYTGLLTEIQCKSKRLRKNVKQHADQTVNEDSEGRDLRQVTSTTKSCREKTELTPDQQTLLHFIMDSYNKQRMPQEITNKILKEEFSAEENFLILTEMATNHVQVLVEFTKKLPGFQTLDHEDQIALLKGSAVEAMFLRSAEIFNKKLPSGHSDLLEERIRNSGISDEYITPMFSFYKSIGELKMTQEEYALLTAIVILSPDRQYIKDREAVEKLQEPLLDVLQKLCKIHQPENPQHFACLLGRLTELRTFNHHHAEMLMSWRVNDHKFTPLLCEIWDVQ
Sequence of Aryl hydrocarbon receptor (Homo sapiens) (P35869 whole entry, looked up): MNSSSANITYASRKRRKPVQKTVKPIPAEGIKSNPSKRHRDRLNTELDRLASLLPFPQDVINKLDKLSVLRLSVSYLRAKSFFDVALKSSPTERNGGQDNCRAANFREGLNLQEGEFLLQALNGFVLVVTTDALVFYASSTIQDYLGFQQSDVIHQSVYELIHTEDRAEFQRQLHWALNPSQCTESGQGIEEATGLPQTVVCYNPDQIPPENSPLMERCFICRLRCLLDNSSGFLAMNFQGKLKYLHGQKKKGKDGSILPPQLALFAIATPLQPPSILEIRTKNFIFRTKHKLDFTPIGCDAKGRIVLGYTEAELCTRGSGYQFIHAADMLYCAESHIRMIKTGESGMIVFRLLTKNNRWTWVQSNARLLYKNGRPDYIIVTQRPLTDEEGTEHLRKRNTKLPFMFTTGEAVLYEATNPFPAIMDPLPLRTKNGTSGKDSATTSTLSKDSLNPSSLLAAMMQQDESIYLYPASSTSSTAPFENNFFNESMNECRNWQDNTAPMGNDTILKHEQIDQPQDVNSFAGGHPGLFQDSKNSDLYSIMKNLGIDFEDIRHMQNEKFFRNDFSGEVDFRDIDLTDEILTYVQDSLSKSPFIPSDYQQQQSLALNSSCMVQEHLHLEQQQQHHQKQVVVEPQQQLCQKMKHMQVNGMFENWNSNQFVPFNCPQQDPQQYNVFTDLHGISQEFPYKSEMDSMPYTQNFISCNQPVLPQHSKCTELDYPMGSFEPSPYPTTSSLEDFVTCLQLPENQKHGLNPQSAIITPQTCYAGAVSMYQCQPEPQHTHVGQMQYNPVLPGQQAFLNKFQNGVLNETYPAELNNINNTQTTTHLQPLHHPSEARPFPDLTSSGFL

CCCc1nn(C)c2c(=O)[nH]c(-c3cc(S(=O)(=O)N4CCN(C)CC4)ccc3OCC)nc12
inactive: Potency [1] | Potency [2] | Potency [3] | Potency [4] | Potency [5] | outcome [6] | outcome [7] | outcome [8] | outcome [9] | outcome [10] | outcome [11] | outcome [12]

OCCc1ccccn1
inactive: Potency [1] | Potency [2] | Potency [3] | outcome [13] | Potency [5] | outcome [6] | outcome [7] | outcome [14] | outcome [15] | outcome [8] | outcome [9] | outcome [10] | outcome [11] | outcome [16] | outcome [12]

CC(C)(CCC(=O)O)C(=O)O
inactive: Potency [1] | Potency [17] | Potency [3] | outcome [13] | outcome [6] | outcome [18] | outcome [8] | outcome [10] | outcome [11] | outcome [16] | outcome [12]

COC(=O)C1=C(C)NC(C)=C(C(=O)OC(C)C)C1c1cccc2nonc12 (stereo not given)
inactive: Potency [1] | Potency [2] | Potency [3] | Potency [4] | outcome [13] | Potency [5] | outcome [6] | outcome [7] | outcome [14] | outcome [18] | outcome [15] | outcome [8] | outcome [9] | outcome [10] | outcome [11] | outcome [16]

CCCCCCC1CCC(=O)O1 (stereo not given)
inactive: Potency [1] | Potency [2] | Potency [3] | outcome [13] | Potency [5] | outcome [6] | outcome [7] | outcome [14] | outcome [15] | outcome [8] | outcome [9] | outcome [11] | outcome [16]

CC1=NN(c2cccc(S(=O)(=O)O)c2)C(=O)C1
inactive: Potency [1] | Potency [2] | Potency [4] | outcome [13] | outcome [6] | outcome [14] | outcome [18] | outcome [15] | outcome [11] | outcome [16] | outcome [12]

CCN1C=CN(C)C1C (stereo not given)
inactive: Potency [1] | Potency [3] | outcome [13] | Potency [5] | outcome [6] | outcome [7] | outcome [14] | outcome [18] | outcome [15] | outcome [8] | outcome [9] | outcome [10] | outcome [11]

CCCCCCCCCCOc1cc2c(=O)c(C(=O)OCC)c[nH]c2cc1OCC
inactive: Potency [1] | Potency [3] | activity change, negative = cytotoxicity [13] 22.1% [at 5.95 µM] | activation [5] -0.445% [at 8.36 µM] | viability change, negative = cytotoxic [6] -3.47% [at 8.36 µM] | activity change, negative = cytotoxicity [7] 1.04% [at 5.95 µM] | activation [14] -0.938% [at 5.95 µM] | activity change, negative = cytotoxicity [18] 8.81% [at 5.95 µM] | ratio activity, negative = inhibition [9] 0.26% [at 6.26 µM] | viability change, negative = cytotoxic [10] 4.21% [at 5.95 µM] | activity change, negative = cytotoxicity [11] 5.04% [at 5.95 µM]

Cc1ccc(C(=O)c2ccc(CC(=O)O)n2C)cc1
inactive: Potency [1] | Potency [3] | outcome [13] | Potency [5] | outcome [6] | outcome [7] | outcome [18] | outcome [10] | outcome [11] | outcome [12]

C[C@H]1[C@H](NC(=O)/C(=N/OC(C)(C)C(=O)O)c2csc(N)n2)C(=O)N1S(=O)(=O)O (stereo in doubt)
inactive: Potency [1] | Potency [2] | outcome [13] | Potency [5] | outcome [6] | outcome [7] | outcome [14] | outcome [18] | outcome [8] | outcome [19] | outcome [10] | outcome [20] | outcome [11]
